Test results reported in the supplement of paper PMC12669032.

Test system: Escherichia coli IAI1
Assay: growth AUC relative to DMSO control (median of replicates) (fraction); higher = more growth (less inhibition), active = hit call of the paper
Details: 20 µM; 24 h;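 active = AUC reduced over 20% with Padj below 0.05 in at least 2 of 3 replicates; inactive = otherwise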
Outline: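 Hourly OD600 readings over 24 h tracked anaerobic gut bacterial monocultures grown at 37 °C in mGAM from OD600 0.05 with 20 µM compound (1% DMSO). After the minimum OD was set to 0, area under the growth curve was normalised to the plate median of solvent-only wells, or to row and column medians on the industrial chemical plate. Values are medians of three biological replicates grown on separate days.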

Growth AUC, inactive:
CC1=C(C(=O)Nc2ccccc2)CCCO1 0.981
CCOCCOC(=O)C(C)Oc1ccc(Oc2ncc(C(F)(F)F)cc2Cl)cc1 (stereo unspecified) 0.986
NS(=O)(=O)[O-].[NH4+] 1.02
CCOC(=O)CSc1nc(C(C)(C)C)nn1C(=O)N(C)C 0.947
CCc1cccc(C)c1NC(=O)CS(=O)(=O)[O-].[Na+] 0.983
ClC(COCC(Cl)C(Cl)(Cl)Cl)C(Cl)(Cl)Cl (stereo unspecified) 0.983
CCC(C)c1cc([N+](=O)[O-])cc([N+](=O)[O-])c1OC(=O)OC(C)C (stereo unspecified) 0.929
CC(C)(CO)C(O)(CCc1ccc(Cl)cc1)Cn1cncn1 (stereo unspecified) 0.999
CC(C)(C)C(=O)C(Oc1ccc(Cl)cc1)n1ccnc1 (stereo unspecified) 0.994
CC(C)(NC(=O)C(Br)C(C)(C)C)c1ccccc1 (stereo unspecified) 0.983
COc1cc(OC)nc(NC(=O)NS(=O)(=O)c2c(Cl)nc3ccccn23)n1 1.01
CCc1ccc(O)cc1 0.997
CCOc1nc(F)cc2nc(S(=O)(=O)Nc3c(Cl)cccc3C(=O)OC)nn12 1.01
CCOCCc1ccc(OCCNc2ncnc(CC)c2Cl)c(C)c1C 0.961
CCOC(=O)[C@@H](C)Oc1ccc(Oc2cnc3cc(Cl)ccc3n2)cc1 1.01
Cc1cccc(C)c1N(C(=O)CCl)C1CCOC1=O (stereo unspecified) 1.01
